High-throughput results deposited in PubChem by National Center for Advancing Translational Sciences (NCATS).
Tau FP inhib – tau fibrillization inhibition (FP). P10636. K18 P301L tau heparin fibrillization, Alexa594 FP, 6 h. Potency, µM (highest dose often 57.7 µM), inactives show at the top dose activity, negative = inhibition, most hits filed as inhibitors. hit rate 0.39% among 280,000. AID 1468; also: potency is read from the fitted curve at half-maximal effect; nearly all actives have a fitted effect of over 55% in size
Target sequence (P10636 561-689 P618L limits assumed): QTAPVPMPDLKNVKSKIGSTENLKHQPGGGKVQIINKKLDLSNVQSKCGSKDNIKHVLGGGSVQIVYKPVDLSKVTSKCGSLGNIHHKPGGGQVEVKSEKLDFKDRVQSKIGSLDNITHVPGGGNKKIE
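Steps: dispense K18 P301L tau (15 uM plus 0.24 uM Alexa 594 tracer, final) in pH 7 sodium acetate; add compound; add heparin (20 uM final); incubate 6 hr, 37 C; add ThT (30 uM final); after 1 hr ambient, read FP.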
Sfp inh – inhibitors of Bacillus subtilis Sfp phosphopantetheinyl transferase | Q9F4F7 | Biochemical Sfp PPTase activity, qHTS | Potency, µM, inactives show largest response in the series, negative = inhibition, hits mostly inhibitors | hit rate 3.5% among 310,000 | AID 1490;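 also: the enzyme is Sfp with the accession as filed and its product quenches rhodamine fluorescence; potency is read from the fitted curve at half-maximal effect; 0% = enzyme reaction without inhibitor and -100% = no enzyme wells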
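Buffer: 50 mM Hepes-Na pH 7.6, 10 mM MgCl2, 0.01% Nonidet P-40, 0.01% BSA. Enzyme 15 nM, pre-exposed to compound 15 min; substrates then added and fluorescence change tracked over 30 min.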
Tau fibril ThT – inhibitors of human tau fibril formation, thioflavin T binding | P10636 | recombinant tau K18 P301L, heparin-induced fibrillization, ThT fluorescence | Potency, µM (top dose mostly 57.4 µM), inactives show at the top dose activity, negative = inhibition, hits mostly inhibitors | hit rate 2.1% among 270,000 | AID 1460; also: potency is read from the fitted curve at half-maximal effect; nearly all actives have a fitted effect of over 55% in size
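ThT emission at 510 nm, taken 1 hr after adding 30 uM dye, quantifies aggregates formed when 20 uM heparin acts on human tau K18 P301L for 6 hr at 37 C.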
Tau fluor cs – counter-screen for tau fibril formation inhibitors; tau K18 P301L Alexa594 fluorescence, heparin fibrillization; Potency, µM (titrated, usually from 57.7 µM), for the others: at the highest dose activity change, negative = decrease; hit rate 0.93% among 280,000; AID 1463; also: potency is read from the fitted curve at half-maximal effect; nearly all actives have a fitted effect of over 55% in size
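Human tau K18 P301L (15 uM unlabeled, 0.24 uM Alexa 594-labeled) in 100 mM sodium acetate pH 7 with 20 uM heparin, 6 hr at 37 C. ThT 30 uM added, 1 hr ambient; Alexa 594 FP and total fluorescence read at 555/632 nm.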
FBPA coupling cs – inhibits coupling enzyme system, counter-screen for aldolase hits | hit rate 0.67% among 290,000 | activity change, negative = inhibition, % at 58.2 µM, hits read low | coupling enzyme system counterscreen, AmpLite Red fluorescence; in the data active = activity change below about -30%
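Final compound at 57.5 uM, incubated 10 min at RT with coupling enzyme reagent (glyceraldehyde-3-phosphate), then 20 min with substrate and AmpLite Red detection. Fluorescence read at 525/598 nm; tests interference with the coupling assay, not aldolase inhibition.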
Active calls of the source: *; [ ] = remark or other dose. Hits are enriched below; roughly 5.2% of the tested compounds scored in any of these assays. Unless noted, calls follow the shape of the dose curve; as a rule, active = well fitted curve in the direction sought with a large enough effect; inconclusive = small, poorly fitted or top-dose-only effect, or another doubt; inactive = no such curve, though single readings can be large; an effect the other way counts as inactive or inconclusive. Unless noted, % is scaled to controls: 0 for no effect and ±100 for the full control effect.

What do the screens show for `O=C(NC1CCCC1)c1cnn(-c2ccc(F)cc2F)c1C1CCNCC1`?
Tau FP inhib: 1%; Tau fibril ThT: -2%; Tau fluor cs: 1%

Results for CCOc1ccc(CCNC(=O)Cn2nc(CC)n3c(cc4sccc43)c2=O)cc1 ?
Tau FP inhib: 1%; Tau fibril ThT: -4%; Tau fluor cs: 0%

How did COc1cccc(Cn2c(=O)cnc3cnc(Nc4ccccc4)nc32)c1 do in these assays?
Sfp inh: -3%; FBPA coupling cs: 3

Results for N#C/C(=C\c1ccc(C#N)cc1)C(=O)c1ccccc1 ?
Tau FP inhib: -1%; Sfp inh: 50µM*; Tau fibril ThT: -14%; Tau fluor cs: -19%; FBPA coupling cs: 0

Results for Cc1cccc(CS(=O)(=O)c2ncc(Cl)c(C(=O)Nc3nc4ccc(F)cc4s3)n2)c1 ?
Tau FP inhib: -9%; Tau fibril ThT: 10µM*; Tau fluor cs: -23%

What do the screens show for `CCOc1ccc(C(C)NC(=S)NC2CCCCC2)cc1OCC` (centres undefined)?
Tau FP inhib: 10%; Sfp inh: 15%; Tau fibril ThT: -3%; Tau fluor cs: -17%; FBPA coupling cs: 2

Results for Cc1nn(-c2ccccc2)c(N2CCCC2)c1/C=C1\N=C(c2ccc(OC(C)C)cc2)OC1=O ?
Tau FP inhib: 10%; Sfp inh: -10%; Tau fibril ThT: 10µM*; Tau fluor cs: -21%; FBPA coupling cs: 0

Results for S=c1[nH]nc(-c2cc3c(s2)-c2ccccc2CC3)o1 ?
Tau FP inhib: 13%; Sfp inh: inconclusive; Tau fibril ThT: 13µM*; Tau fluor cs: inconclusive; FBPA coupling cs: 9

Results for O=C(Nc1cc(Cl)cc(Cl)c1)c1ccc(F)c(S(=O)(=O)N2CCCCCC2)c1 ?
Tau FP inhib: inconclusive; Tau fibril ThT: -6%; Tau fluor cs: inconclusive

What do the screens show for `CNc1ncnc2c1ncn2[C@@H]1O[C@H](CO)[C@H](O)[C@H]1O`?
Tau FP inhib: -9%; Tau fibril ThT: -9%; Tau fluor cs: -11%

Results for Cn1c(NCCCO)nc2c1c(=O)n(Cc1ccccc1F)c(=O)n2C ?
Tau FP inhib: 8%; Sfp inh: 14%; Tau fibril ThT: -1%; Tau fluor cs: 9%; FBPA coupling cs: 1

How did COc1cccc(C2=Nn3c(nnc3-c3ccc(OC)cc3OC)SC2)c1 do in these assays?
Sfp inh: -10%; FBPA coupling cs: -4

Results for C=CCNC(=S)NCc1cccnc1 ?
Tau FP inhib: -12%; Sfp inh: 79µM*; Tau fibril ThT: -3%; Tau fluor cs: -3%; FBPA coupling cs: -1

Results for COc1cccc2c1NC(C(=O)O)C1CC=CC21 (centres undefined) ?
Tau FP inhib: inconclusive; Sfp inh: 7.9µM*; Tau fibril ThT: 16µM*; Tau fluor cs: inconclusive; FBPA coupling cs: -13

How did Fc1ccc(-c2nc3nc4ccccc4nc3n2Cc2ccco2)cc1 do in these assays?
Tau FP inhib: -1%; Sfp inh: 18µM*; Tau fibril ThT: inconclusive; Tau fluor cs: -12%; FBPA coupling cs: 1

Results for COc1ccc(Nc2cc(C(=O)NCCCN3CCOCC3)c3ccccc3n2)c(OC)c1 ?
Tau FP inhib: 9%; Sfp inh: 12%; Tau fibril ThT: inconclusive; Tau fluor cs: -25%; FBPA coupling cs: 0

How did S=c1[nH]nc(-c2ccccc2Cl)n1/N=C/C=C/c1ccco1 do in these assays?
Tau FP inhib: 7%; Sfp inh: 56µM*; Tau fibril ThT: inconclusive; Tau fluor cs: -15%; FBPA coupling cs: 5

What do the screens show for `S=C1Cc2ccccc2N1`?
Tau FP inhib: inconclusive; Sfp inh: 3.2µM*; Tau fibril ThT: 0.71µM*; Tau fluor cs: 8.9µM*[quencher]; FBPA coupling cs: 0

Results for COC(=O)NC(c1ccccc1)c1c[nH]c2ccc(OC)cc12 (centres undefined) ?
Tau FP inhib: 4%; Sfp inh: 19%; Tau fibril ThT: -9%; Tau fluor cs: -13%; FBPA coupling cs: -1

How did CCCC(=O)Nc1nc(C)c(-c2csc(Nc3ccc(Cl)cc3)n2)s1 do in these assays?
Tau FP inhib: 7%; Sfp inh: -10%; Tau fibril ThT: 13µM*; Tau fluor cs: 14µM*[quencher]; FBPA coupling cs: 0

What do the screens show for `CC(=O)c1ccc(NC(=O)Nc2sc(NS(=O)(=O)c3ccccc3)nc2C)cc1`?
Tau FP inhib: 6%; Sfp inh: inconclusive; Tau fibril ThT: inconclusive; Tau fluor cs: inconclusive; FBPA coupling cs: 0

What do the screens show for `COc1ccc(OC)c(-n2c(Cn3c(-c4ccccn4)nc4ccccc43)n[nH]c2=S)c1`?
Tau FP inhib: 3%; Sfp inh: 25µM*; Tau fibril ThT: -8%; Tau fluor cs: 5%; FBPA coupling cs: 0

Results for CC1/C=C/C=C/C=C/C=C/C=C/C=C/C=C/C(OC2OC(C)C(O)C(N)C2O)CC2O[C@@](O)(CC(O)CC(O)C(O)CCC(O)CC(O)CC(=O)OC(C)[C@H](C)C1O)CC(O)C2C(=O)O (some centres undefined) ?
Tau FP inhib: 4µM*; Sfp inh: -65%; Tau fibril ThT: 4µM*; Tau fluor cs: inconclusive; FBPA coupling cs: -6

What do the screens show for `Nc1cc(Cl)ccc1Oc1ccccc1`?
Tau FP inhib: -1%; Sfp inh: 18%; Tau fibril ThT: -1%; Tau fluor cs: -7%; FBPA coupling cs: -1

What do the screens show for `CCOC(=O)CSC1=C(C#N)C(=O)NC(c2ccc(OC)c(OC)c2)S1` (centres undefined)?
Tau FP inhib: -12%; Sfp inh: 40µM*; Tau fibril ThT: inconclusive; Tau fluor cs: -7%; FBPA coupling cs: 1

How did O=C(/C=C/Nc1cccc([N+](=O)[O-])c1)c1cccs1 do in these assays?
Tau FP inhib: 3%; Sfp inh: -16%; Tau fibril ThT: 4.5µM*; Tau fluor cs: inconclusive; FBPA coupling cs: -7

How did CCOC(=O)C1=C(C)N=c2s/c(=C/c3cccc([N+](=O)[O-])c3O)c(=O)n2C1c1ccc(OC)cc1OC (centres undefined) do in these assays?
Sfp inh: 50µM*; FBPA coupling cs: 3

Results for Cc1cccc(C(=O)Nc2nnc(S(=O)(=O)N3CCOCC3)s2)c1 ?
Tau FP inhib: 5%; Sfp inh: 14%; Tau fibril ThT: 3.5µM*; Tau fluor cs: -26%; FBPA coupling cs: -16

What do the screens show for `CS(=O)(=O)Nc1cccc(-c2nc(NCc3ccccc3)c3ccccc3n2)c1`?
Sfp inh: 6%; FBPA coupling cs: -1

What do the screens show for `O=C(O)c1ccccc1N/C=C\[N+](=O)[O-]`?
Tau FP inhib: -6%; Sfp inh: 56µM*; Tau fibril ThT: inconclusive; Tau fluor cs: -17%; FBPA coupling cs: -8
